Hits are enriched below; roughly 5.3% of the tested compounds scored in any of these assays.
HP1b chromo inh – inhibitors of HP1-beta chromodomain binding to methylated histone tails. P83916. 0.56% of 390,000 active. Potency, µM (top dose mostly 114 µM), for inactives: at the highest dose activity change, negative = inhibition, most hits filed as inhibitors. AlphaScreen HP1-beta / biotin-H3K9me3 peptide binding; further: potency means the concentration at half of the fitted maximal effect; nearly all actives have a fitted effect of over 70% in size
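HP1-beta protein (50 nM final) preincubated 30 min at room temperature with biotinylated H3(1-18)K9me3 peptide (50 nM) in PBS pH 7.4, 0.01% Tween-20, then compound added for 30 min. AlphaScreen streptavidin donor/nickel chelate acceptor beads (10 ug/mL final), 30 min dark, luminescence read.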
JMJD2A Tudor – JMJD2A Tudor domain (human) inhibition | O75164 | AlphaScreen JMJD2A-Tudor / H3K4me3 peptide binding | Potency, µM (highest dose often 114 µM), inactives show at the top dose activity change, negative = inhibition, usual class: inhibitors | 4.4% of 390,000 active | AID 504339; further: potency means the concentration at half of the fitted maximal effect; on the % scale 0 is the no-effect control and ±100 the full control effect; nearly all actives have a fitted effect of over 50% in size
CtBP-E1A inh – inhibitors of CtBP/E1A interaction | AlphaScreen GST-E1A/His-CtBP binding, 1536-well; hits give low values | activity change, % (test concentration not listed) | 0.49% of 340,000 active | AID 651724; in the data active means activity change below about -65%; inconclusive means mostly about -30% to -63%; further: on the % scale 0 is the no-effect control and ±100 the full control effect
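Steps: dispense buffer (Tris pH 8.0, NaCl 300 mM, TCEP 1 mM, BSA, Tween 20); add 5X protein mix (GST-E1A, His-CtBP, 125 nM each); pin 23 nL compound; 2 h at 37 °C, dark; add 5X beads (50 ug/mL); 1 h; read.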
Six1-Eya2 inh – blocks human Six1 binding to Eya2; AlphaScreen GST-Six1/His-Eya2 binding, biochemical; hits give low values; activity change, % (test concentration not listed); AID 651725; Q15475+O00167; 0.56% of 360,000 active; in the data active means activity change below about -65%; inconclusive means mostly about -30% to -63%; further: on the % scale 0 is the no-effect control and ±100 the full control effect
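Compounds are tested against tagged Six1 and Eya2 proteins bridged by glutathione donor and nickel acceptor beads; after a one-hour incubation at 37 °C without light, AlphaScreen emission is recorded.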
BAZ2B block – inhibitors of human BAZ2B bromodomain; AlphaScreen BAZ2B-H3K14Ac peptide displacement; 4.4% of 360,000 active; Q9UIF8; Potency, µM (top dose mostly 114 µM), inactives show at the highest dose activity change, negative = inhibition, usual class: inhibitors; further: potency means the concentration at half of the fitted maximal effect; on the % scale 0 is the no-effect control and ±100 the full control effect; nearly all actives have a fitted effect of over 60% in size
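BAZ2B (50 nM) with biotin-H3(5-23)K14Ac peptide (50 nM) in PBS pH 7.4, 0.01% Tween-20, preformed 30 min, then compound 30 min at room temperature; top concentration 110uM. AlphaScreen streptavidin donor/nickel chelate acceptor beads (10 ug/mL final), 20 min dark, signal read.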
TDP1 inh – blocks human tyrosyl-DNA phosphodiesterase 1. Q9NUW8. 0.28% of 350,000 active. Potency, µM (titrated, usually from 130 µM), for inactives: at the top dose activity change, negative = inhibition, usual class: inhibitors. recombinant TDP1, AlphaScreen DNA substrate cleavage; further: potency means the concentration at half of the fitted maximal effect; on the % scale 0 is the no-effect control and ±100 the full control effect; nearly all actives have a fitted effect of over 40% in size
Target sequence (Q9NUW8 whole entry, looked up): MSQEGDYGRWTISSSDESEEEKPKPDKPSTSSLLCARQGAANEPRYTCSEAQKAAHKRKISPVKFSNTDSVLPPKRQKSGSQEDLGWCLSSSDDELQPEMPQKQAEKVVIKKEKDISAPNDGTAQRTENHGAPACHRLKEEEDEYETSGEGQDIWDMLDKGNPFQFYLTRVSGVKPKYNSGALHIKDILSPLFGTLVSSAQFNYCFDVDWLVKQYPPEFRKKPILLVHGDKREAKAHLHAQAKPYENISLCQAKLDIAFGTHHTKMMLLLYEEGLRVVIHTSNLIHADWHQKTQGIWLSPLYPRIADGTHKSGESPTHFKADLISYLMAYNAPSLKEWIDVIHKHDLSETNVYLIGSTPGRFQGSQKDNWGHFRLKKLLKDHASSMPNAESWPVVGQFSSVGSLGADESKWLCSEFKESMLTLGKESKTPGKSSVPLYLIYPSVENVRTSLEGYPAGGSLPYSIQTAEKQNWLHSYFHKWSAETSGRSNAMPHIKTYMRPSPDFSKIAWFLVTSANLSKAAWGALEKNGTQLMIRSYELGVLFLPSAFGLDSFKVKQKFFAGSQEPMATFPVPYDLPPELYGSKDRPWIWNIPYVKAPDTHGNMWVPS
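Tdp1 1 nM final; 15 min RT w/ cpd; substrate 15 nM, 5 min; beads 10 ug/ml, 10 min; AlphaScreen read. Neg ctrl: no enzyme.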
The depositor's hits bear a star; u = inconclusive; x = not tested or not shown; [ ] = remark or other dose. Unless noted, the call rests on the fitted dose curve; in most records, active means well fitted inhibition curve with a large enough effect; inconclusive means small, poorly fitted or top-dose-only effect; inactive means no such curve, though single readings can be large or run the other way.

SMILES	HP1b chromo inh	JMJD2A Tudor	CtBP-E1A inh	Six1-Eya2 inh	BAZ2B block	TDP1 inh
CC(C)N(CCO)C(=O)C(c1ccccc1)c1ccccc1	26%	-4%	1	1	42%	8%
Oc1c(N=NC(=S)Nc2ccccc2F)c2ccccc2n1Cc1ccc(F)cc1	u	u	0	-11	u	14%
COc1ccc(C(CCN2CCCC(C)C2)c2c(O)cc(OC)cc2OC)cc1 (stereo unspecified)	-2%	-34%	x	x	x	5%
COc1cc(CNc2ccc(N3CCCC3)cc2)ccc1OCc1ccccc1F	20µM*	11µM*	u	u	25µM*	5%
O=C(N1CCOCC1)N1CCN(S(=O)(=O)c2ccc(Cl)cc2)C1	18%	5%	4	-7	0%	11%
Cc1[nH]c(-c2ccc(F)cc2)cc1C(=O)N1CCN(c2ccccc2)CC1	-29%	56µM*	-3	-15	u	x
Cc1cccc(C)c1OCC(=O)Nc1ncn[nH]1	29%	u	-4	-2	50µM*	7%
O=C(O)C/C(=C\c1cccc(NC(=O)c2ccccc2Cl)c1)c1nc2ccccc2s1	-1%	35µM*	5	0	79µM*	x
O=C(Oc1c(CN2CCOCC2)cc(Cl)c2cccnc12)c1cccs1	25%	u	-86*	-84*	x	8%
CC1=NN(c2nc(-c3ccc(C)cc3)cs2)C(=O)C1N=Nc1cccc(O)c1 (stereo unspecified)	u	14µM*	-16	-17	u	2%
CCN(CC)c1ccc(/C=N/N2C(=O)c3ccccc3C2=O)c(O)c1	9%	-26%	-3	6	15%	1%
O=C1c2cccc3c(O)ccc(c23)C(=O)N1c1ccc(Cl)cc1	38%	9%	-19	-5	11%	x
CCOC(=O)C(=CNNc1cccc(Cl)c1)C(=O)OCC	u	79µM*	0	4	-8%	-2%
COc1ccc(-c2ccc(C(C)=O)cc2)cc1C1C2C=CCC(C)C2C(=O)N1Cc1ccccc1 (stereo unspecified)	-3%	u	x	x	x	9%
COc1ccccc1CNC(=O)CCc1c(C)nn(-c2ccc(N3CCOCC3)nn2)c1C	37%	5%	x	x	-3%	5%
Nc1ccc(O)cc1C(=O)OCC(=O)c1ccc(C2CCCCC2)cc1	u	u	-23	u	40µM*	11%
CN(C(=O)CSc1nc2ccccc2n1CC(=O)N(C)C1CCCCC1)c1ccccc1	31%	-17%	x	x	-3%	6%
COc1ccccc1CNC(=O)C1CCN(S(=O)(=O)c2ccc3c(c2)CCCN3C(C)=O)CC1	28%[57 µM]	-3%	x	x	4%	7%
CC(=O)c1ccc2c(c1)C1C=CCC1C(C(=O)O)N2 (stereo unspecified)	20µM*	6.3µM*	u	-68*	6.3µM*	6%
CCN(CC)c1ccc(NC(=O)c2cccc(C)c2OC)c(C)c1	u	40µM*	u	u	35µM*	2%
CCCCCCCc1cc2ccccc2c(=O)o1	x	x	x	x	x	2%
CC1CCN(S(=O)(=O)c2ccc3nc(NCc4ccc(N(C)C)cc4)ccc3c2)CC1	u	14µM*	x	x	35µM*	11%
C=CCn1c(-c2ccc3ncccc3c2)n[nH]c1=S	8%	7.1µM*	x	-2	5%	x
COc1ccccc1N=Nc1ccc(O)c2ncccc12	10µM*	45µM*	x	-70*	20µM*	x
Cc1nc(N2CCCCC2)c2c(-c3cccs3)csc2n1	70%	36%	-1	-6	-34%	3%
SMILES	HP1b chromo inh	JMJD2A Tudor	CtBP-E1A inh	Six1-Eya2 inh	BAZ2B block	TDP1 inh
Cc1c(C(=O)NCc2cccc(Br)c2)oc2ccc3c(c12)C(=O)CC(C)(C)O3	8%	-16%	x	x	-6%	1%
CCOC(=O)c1c(NC(=O)c2ccc(S(=O)(=O)N(CC(C)C)CC(C)C)cc2)sc2c1CCN(C(=O)OCC)C2	35%	-12%	x	x	7%	3%
Cc1ccc(S(=O)(=O)N[C@H]2COC(=O)[C@@H](C)COC(=O)C/C=C\[C@H]2C)cc1	x	x	x	x	x	1%[21 µM]
Cc1ccc(C)n1-c1ccc(C(=O)NCc2ccncc2)cc1	44%	u	x	-23	x	5%
Cc1cccc(NC(=O)CN2C(=O)N/C(=C\c3ccccc3OCc3ccc(C(=O)O)cc3)C2=O)c1	u	u	-8	-13	71µM*	x
O=S1(=O)Nc2c(ccc3cccnc23)-c2ccccc21	29%	5.6µM*	-89*	-91*	6.3µM*	7%
O=C(CSc1n[nH]c(-c2ccco2)n1)Nc1ccc(Br)cc1	-22%[57 µM]	45µM*	-6	-8	-33%	7%[56.1 µM]
CNC(=O)COc1ccc(Cl)c2cccnc12	4%	-16%	x	4	-9%	-4%
CC1Cc2ccccc2N1Cc1ccc([N+](=O)[O-])cc1 (stereo unspecified)	32µM*	45µM*	u	u	35µM*	16%
Cc1cccc(C)c1NC(=O)C(=O)NCC(c1cccnc1)N1CCc2ccccc21 (stereo unspecified)	2%	-19%	x	x	-5%	0%
CC1Cc2ccccc2N1C(=O)COC(=O)CCc1nc2ccccc2c(=O)[nH]1 (stereo unspecified)	-17%	5.6µM*	-6	10	-21%	-2%
CCC(C)C(=O)Nc1nc(C)c(-c2csc(Nc3ccc(Cl)cc3)n2)s1 (stereo unspecified)	-23%	u	x	-12	u	6%
Cc1oc2ccc(O)c(CN3CCN(C)CC3)c2c1C(=O)Nc1ccccc1	17%	-14%	x	x	-13%	-5%
